# From article PMC7826789 (International Journal of Molecular Sciences, 2021)
# Assays:
# Conditions in all cases: Compound Concentration (nM):1000
# BRSK2 = tested on: BRSK2
# BTK = tested on: BTK
# BUB1 = tested on: BUB1
# CAMK1B = tested on: T1, CAMK1B
# T1 construct: gene PNCK
# CAMK1D = tested on: CAMK1D
# CAMK1G = tested on: CAMK1G
# CAMK1 = tested on: CAMK1
# CAMK2A = tested on: CAMK2A
# CAMK2B = tested on: CAMK2B
# CAMK2D = tested on: CAMK2D
# 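Note: KINOMEscan scanMAX binding as percent activity remaining versus control; lower means stronger binding.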
Structure (SMILES),Percent Control (BRSK2),Percent Control (BTK),Percent Control (BUB1),Percent Control (CAMK1B),Percent Control (CAMK1D),Percent Control (CAMK1G),Percent Control (CAMK1),Percent Control (CAMK2A),Percent Control (CAMK2B),Percent Control (CAMK2D)
COc1ccccc1-c1cc(/C=C2\C(=O)Nc3ncc(Br)cc32)cc(Br)c1O [GW442130X],100%,99%,73%,78%,100%,100%,100%,85%,88%,100%
CC1=C(C(=O)Nc2ccc3[nH]ncc3c2)C(c2ccc(Cl)c(Cl)c2)CC(=O)N1 (stereo not drawn) [GSK299115A],98%,26%,73%,81%,90%,100%,87%,80%,88%,96%
NS(=O)(=O)c1ccc(N/N=C2\C(=O)Nc3ccc(-c4cnco4)cc32)cc1 [GW276655],66%,50%,74%,76%,71%,85%,74%,56%,78%,72%
COc1ccc2cc(-c3c(-c4ccncc4)nc(-c4ccc(S(C)(=O)=O)cc4C)n3C)ccc2c1 [SB-633825],73%,45%,33%,53%,96%,83%,93%,87%,97%,77%
CN(C)c1cc2c(Nc3ccc4c(cnn4Cc4ccccc4)c3)ncnc2cn1 [GW282974X],88%,64%,63%,98%,96%,91%,95%,74%,62%,72%
CCn1c(-c2nonc2N)nc2c(C#CC(C)(C)O)nc(OCCNC)cc21.Cl [GSK949675],91%,100%,71%,100%,100%,100%,100%,100%,100%,100%
